Source: PubChem BioAssay (The Scripps Research Institute Molecular Screening Center)
ssDAF12 agonist – S. stercoralis DAF-12 activation, primary screen | AID 652126 | hit rate 1% among 370,000 | activation, % at 6.8 µM | HEK293 ssDAF-12/GRIP1 lit1-tk-luc reporter, luminescence; % of 3 µM dafachronic acid response;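 active = activation above the mean over all tested compounds plus 3 SD, cut at about 0.9% in these data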;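 note: 0% = DMSO-only wells and 100% = 3 µM delta7-dafachronic acid wells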
hcDAF-12 act – activates DAF-12 receptor from parasite H. contortus | HEK293 hcDAF-12 lit1-tk-luc reporter, luminescence; 0% DMSO, 100% Δ7-dafachronic acid | activation, % at 6.8 µM | hit rate 1.4% among 370,000 | AID 652067;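 active = activation above the mean of all tested compounds plus 3 SD, cut at about 5.5% in these data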;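 note: 100% = response to 3 µM Δ7-dafachronic acid high control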
hgDAF12 agonist – hgDAF-12 agonism, primary luciferase screen; AID 687014; activation, % at 6.8 µM; HEK293 GAL4-hgDAF12 UAS-luciferase reporter, agonist luminescence; normalized to butyrate control; hit rate 1.8% among 370,000;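 active = activation above a cutoff set at the mean of all screened compounds plus 3 SD, cut at about 10% in these data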;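 note: 0% = DMSO wells and 100% = sodium butyrate wells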
AHR act – human AHR activation; AID 2796; P35869; hit rate 2.5% among 320,000; activation, % at 5 µM; AHR-responsive luciferase reporter cells, luminescence; in the data active = activation above about 47%;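 note: 0% = vehicle wells and 100% = reference agonist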
Target sequence (P35869 whole entry, looked up): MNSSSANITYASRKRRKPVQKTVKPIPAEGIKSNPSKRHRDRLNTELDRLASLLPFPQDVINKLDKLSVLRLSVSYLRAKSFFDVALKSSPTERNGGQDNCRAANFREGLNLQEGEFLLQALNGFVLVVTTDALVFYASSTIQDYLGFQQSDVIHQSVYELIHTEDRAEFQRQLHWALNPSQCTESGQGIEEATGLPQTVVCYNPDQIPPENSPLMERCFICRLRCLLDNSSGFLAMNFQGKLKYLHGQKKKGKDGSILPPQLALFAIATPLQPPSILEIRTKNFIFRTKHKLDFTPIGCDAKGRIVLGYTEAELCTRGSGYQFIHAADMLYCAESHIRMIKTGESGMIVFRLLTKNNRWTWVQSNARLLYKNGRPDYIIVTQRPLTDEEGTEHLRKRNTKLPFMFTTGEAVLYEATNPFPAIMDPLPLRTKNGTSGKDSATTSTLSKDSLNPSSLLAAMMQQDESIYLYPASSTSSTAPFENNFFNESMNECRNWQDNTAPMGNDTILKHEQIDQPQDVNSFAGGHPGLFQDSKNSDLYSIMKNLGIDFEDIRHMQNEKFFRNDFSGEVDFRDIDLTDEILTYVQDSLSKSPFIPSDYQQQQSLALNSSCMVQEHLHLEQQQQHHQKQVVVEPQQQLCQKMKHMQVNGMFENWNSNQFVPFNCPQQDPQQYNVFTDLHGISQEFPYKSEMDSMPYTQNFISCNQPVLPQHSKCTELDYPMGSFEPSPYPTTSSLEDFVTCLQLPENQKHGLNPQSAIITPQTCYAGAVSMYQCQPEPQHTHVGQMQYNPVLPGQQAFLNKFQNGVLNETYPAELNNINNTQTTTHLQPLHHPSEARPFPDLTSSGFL
DAX1 inh-1 – DAX1 (NR0B1) inhibition, primary screen. inhibition, % at 6.8 µM. hit rate 1.1% among 370,000. AID 652010. HEK293T StAR-luciferase reporter, SF-1/DAX-1 repression relief;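 active = inhibition above the mean over all tested compounds plus 3 SD, cut at about 3.6% in these data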;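 note: 0% = DAX-1 cells with DMSO and 100% = cells lacking DAX-1 with DMSO; higher inhibition means more luminescence from relief of DAX-1 repression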
DAX1 inh-2 – inhibitors of human orphan nuclear receptor DAX1 (NR0B1). HEK293 Gal4-DAX1 luciferase reporter, luminescence. inhibition, % at 6.75 µM. hit rate 0.99% among 340,000. P51843. AID 504766;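 active = inhibition above the mean over all tested compounds plus 3 SD, cut at about 4.2% in these data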;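 note: 0% = DAX1-transfected cells with DMSO and 100% = empty-vector control cells with DMSO; inhibition shows as a rise in luminescence from relieved DAX1 repression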
An asterisk follows results filed as active; x = no result given. Shown are actives, neighbours in structure and some others; about 5.7% of the full set was active somewhere.

SMILES | ssDAF12 agonist | hcDAF-12 act | hgDAF12 agonist | AHR act | DAX1 inh-1 | DAX1 inh-2
Cc1ccc(N=CNc2ccc(C)cc2C)c(C)c1 | 1.8* | 0.3 | -1.0 | -0.6 | -0.4 | x
COc1cccc(C(=O)Nc2ccc3[nH]ncc3c2)c1 | -0.1 | 4.8 | 10.5* | 52.1* | 1.6 | 2.7
Oc1[nH]c2ccccc2c1/C=N/c1nccs1 | 0.6 | 5.7* | 6.1 | 53.2* | 0.9 | 1.7
Cc1ccc(OC(=O)c2ccc(S(=O)(=O)N(C)C)cc2)c(-n2nc3ccccc3n2)c1 | 0.5 | 3.2 | 12.0* | 19.6 | 2.9 | 4.3*
C#CCOCC1CN(c2ccccc2)C(=O)O1 (configuration not stated) | -1.4 | -0.5 | -1.5 | x | -0.9 | 4.2*
O=C(Nc1ccc(Cl)cc1)Nc1nc(-c2sccc2Br)cs1 | -0.7 | 0.2 | 2.3 | 61.5* | -0.2 | -0.6
O=C(N/N=C/c1cccc(C(F)(F)F)c1)c1ccccc1O | -0.8 | 2.6 | 4.7 | 2.9 | 1.7 | 0.0
CN(C)C=Nc1ncc2c3ccccc3n(CCN(C)C)c2c1C#N | -1.5 | 0.3 | 6.5 | 5.1 | -0.8 | 0.8
COc1ccccc1C1CC(=O)Oc2cc(O)ccc21 (configuration not stated) | -1.8 | -1.3 | 1.0 | x | 4.0* | 0.2
Cc1ccc(NC(=O)[C@H](C)NC(=O)C2CCN(C(=O)[C@@H](N)CC(C)C)CC2)cc1 | 0.5 | 6.0* | 2.0 | 9.7 | -0.1 | -1.5
COc1ccc(/C=N/N=C2/SCC(=O)N2Cc2ccccc2)cc1 | -0.1 | 2.4 | 12.8* | 33.1 | 1.1 | 5.8*
Cc1cc(NCCc2c[nH]c3ccccc23)ccc1Nc1cccnc1 | 0.8 | 2.5 | -1.1 | x | -0.7 | x
O=C(Nn1c(-c2ccccc2)nc2ccccc2c1=O)c1ccco1 | 0.5 | 0.5 | -2.2 | 58.2* | 0.1 | -0.8
CC1CCCCN1C(=O)CN1CCC(c2nc3ccc(Cl)cc3[nH]2)CC1 (configuration not stated) | -1.5 | 0.4 | -1.2 | -0.6 | 0.9 | 4.5*
COc1cccc(C2CCCN2Cc2nc(CCC(C)C)no2)c1 (configuration not stated) | -1.0 | -0.2 | 1.6 | 0.6 | 0.1 | 3.8
CCC(CO)Oc1cc(NCc2ccccc2C)c2ncn(C(C)C)c2c1 (configuration not stated) | -0.9 | -1.3 | 0.2 | 3.0 | -0.2 | -0.8
O=C(O)CCCC(=O)Nc1ccc(Oc2ncnc3cc(Cl)ccc23)nc1 | -1.6 | 0.3 | -2.1 | -1.0 | 0.1 | 5.9*
Cc1ccnc2nc(C(=O)OCC(=O)c3ccc(NC(=O)CC(C)C)cc3)nn12 | -0.5 | -0.7 | -3.1 | 0.2 | 0.9 | 5.5*
CCc1sc(C(=O)Nc2ccc3nc(C)sc3c2)cc1C | -0.8 | 2.6 | 5.5 | -1.4 | 3.6 | 0.2
COc1cc(/C=N/Nc2ccc(F)cc2F)cc(OC)c1OC | -1.1 | -1.1 | 2.4 | 70.2* | -0.8 | 0.0
Cc1ccc(C(=O)Nc2sc(C(=O)N(C)C)c(C)c2C#N)cc1 | -1.5 | -2.2 | -0.3 | 6.9 | 0.3 | 1.5
O=[N+]([O-])c1ccc(NCc2ccncc2)cc1 | -1.3 | -1.2 | -1.3 | 0.1 | -0.6 | 4.6*
CC(=O)Nc1ccc(S(=O)(=O)Nc2c(C)n(C)n(-c3ccccc3)c2=O)cc1 | -1.2 | -0.5 | -2.2 | -0.6 | -0.6 | 1.7
O=C(O)[C@H]1CCCC[C@H]1C(=O)Nc1cc([N+](=O)[O-])ccc1F | -1.4 | 1.0 | -0.1 | 4.2 | -0.1 | -0.1
O=C(O)c1ccc(N/N=C/c2cccc(C(F)(F)F)c2)cc1 | -0.2 | 4.8 | 10.1 | 9.6 | 4.4* | 4.7*
SMILES | ssDAF12 agonist | hcDAF-12 act | hgDAF12 agonist | AHR act | DAX1 inh-1 | DAX1 inh-2
Cc1cc(OCC(=O)NNC(=S)NC(=O)c2cccs2)ccc1Cl | -0.7 | 2.6 | 1.6 | x | -0.2 | 0.1
COc1ccc(/C=N/NC(=O)c2ccc(COc3ccccc3Cl)o2)cc1 | -0.7 | -1.5 | -2.5 | 61.7* | -0.4 | -0.7
CC(CCc1ccccc1)NC(=O)CN1CCOc2ccccc21 (configuration not stated) | 0.4 | 3.4 | 0.6 | 1.4 | -0.5 | 0.2
Cn1c2ccccc2c2n[nH]c(=S)nc21 | -0.2 | 2.4 | 0.8 | 75.4* | -0.7 | 0.8
COc1cccc(-c2cc(C(=O)N3C(C)CCCC3C)no2)c1 (configuration not stated) | -0.3 | 5.9* | 4.1 | 10.6 | 2.2 | 1.7
COc1cccc(OCc2cc(C(=O)N3CCN(C(C)=O)CC3)no2)c1 | 0.4 | 2.7 | 6.5 | 7.9 | 0.8 | 0.4
CCOC(=O)[C@]12CCC=C1N(Cc1ccccc1)C(=O)[C@H](CC(=O)N1CCSCC1)C2 | -0.6 | 2.2 | -1.0 | x | -0.2 | x
Cc1nn(-c2ccccc2)c(Cl)c1C(=O)N1CCN(C)CC1 | -0.8 | 0.5 | 1.6 | 2.2 | -0.8 | 9.1*
